From PubChem BioAssay
RAD52 anneal inh: blocks human RAD52 DNA annealing. 0.46% of 360,000 active. recombinant RAD52 DNA annealing, FRET fluorescence. inhibition, % at 18.7 µM. P43351;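 active means every replicate showing at least 50% inhibition; inconclusive means mean inhibition at least 50% but not in every replicate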
RAD54 inh: inhibitors of human RAD54 branch migration; 0.14% of 360,000 active; RAD54 Holliday junction branch migration, FAM/BHQ fluorescence; AID 602329; inhibition, % at 10.4 µM;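 active means mean normalized replicate activity at least 40 and at least half of replicates scoring 40 or more; inconclusive means only one of the two criteria met; inactive means mean below 40 and under half of replicates reaching 40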;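 further: 0% = median of neutral control wells and 100% = median of positive control wells; inhibitors cause a drop in the FAM fluorescence signal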
INS-1E GSIS act: primary screen for activators of insulin secretion dependent on glucose, INS-1E cells, GLuc reporter luminescence; 0.61% of 370,000 active; INS-1E GLuc reporter insulin secretion, 2-3 h; AID 743287; activation, % at 16.6 µM;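 active means lowest replicate activation of at least 40%, so every replicate reaches that level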;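 further: 0% = median of neutral control wells and 100% = median of IBMX positive control wells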
dFosB activator: enhances mouse delta FosB homodimer DNA binding. AID 493131. purified delta FosB, TAMRA-CDK5 oligo fluorescence polarization; percent of positive-control signal above neutral wells. P13346. activation, % at 25 µM. 0.99% of 340,000 active;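 active means mean activation above about 17%, with every replicate also reaching it, limit read from the data, passing the limit was not always enough; inconclusive means only one of the two conditions met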
DENV2 CPE: inhibitors of DENV2 cytopathic effect. 1.7% of 350,000 active. AID 651640. DENV2-infected cells, cytopathic effect rescue, plate reader. CPE inhibition, % at 9.99 µM; in the data active means CPE inhibition above about 20%, passing the limit was not always enough; inconclusive means no clear call, values can overlap the other calls; tested in BHK-21 cells;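 further: 0% = median of neutral control wells and 100% = median of positive control wells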
MLL AF4-AF9 inh: inhibitors of human MLL-AF4/AF9 interaction | P42568 | AlphaScreen, biotin-AF4 peptide binding to FLAG-AF9 | inhibition, % at 10 µM | 0.47% of 350,000 active;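 active means every replicate reaching a set inhibition limit, whatever the replicate mean, cut at about 25% in these data; inconclusive means mean inhibition reaches that limit but some replicates miss it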;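 further: 0% = plate neutral control median and 100% = total signal loss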
Target sequence (P42568 whole entry, looked up): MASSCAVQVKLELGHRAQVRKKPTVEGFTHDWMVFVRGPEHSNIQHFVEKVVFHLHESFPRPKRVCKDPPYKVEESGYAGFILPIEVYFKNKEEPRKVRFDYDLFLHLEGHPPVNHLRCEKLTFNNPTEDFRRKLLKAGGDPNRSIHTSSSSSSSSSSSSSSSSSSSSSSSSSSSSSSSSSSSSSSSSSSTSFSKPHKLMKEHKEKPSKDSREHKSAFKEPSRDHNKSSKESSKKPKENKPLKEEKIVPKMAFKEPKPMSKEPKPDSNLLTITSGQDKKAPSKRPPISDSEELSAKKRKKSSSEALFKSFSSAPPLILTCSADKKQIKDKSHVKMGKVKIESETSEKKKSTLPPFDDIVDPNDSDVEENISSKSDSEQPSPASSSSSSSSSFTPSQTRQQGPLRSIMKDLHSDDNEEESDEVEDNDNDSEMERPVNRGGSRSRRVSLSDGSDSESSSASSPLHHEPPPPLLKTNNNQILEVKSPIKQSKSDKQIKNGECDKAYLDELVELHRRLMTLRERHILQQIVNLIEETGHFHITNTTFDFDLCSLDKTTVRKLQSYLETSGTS
* marks the source's active call; other numbers are inactive results; ? = inconclusive; . = not tested or not shown. Hits are enriched below; roughly 3.1% of the tested compounds scored in any of these assays.

SMILES	RAD52 anneal inh	RAD54 inh	INS-1E GSIS act	dFosB activator	DENV2 CPE	MLL AF4-AF9 inh
Cc1ccc2ccc(C(Nc3ccccc3)c3ccccc3)c(O)c2n1 (stereo unspecified)	-4.4	.	-27.0	.	35.4*	6.1
Cc1ccc(NC(=O)CNC(=O)c2ccco2)nc1	-17.4	5.8	2.3	-0.5	-3.5	-1.8
Cc1ccc(S(=O)(=O)Nc2ccc3c(c2)CC(=O)N([C@@H](C)CO)C[C@H](C)[C@H](CN(C)CC2CCCCC2)O3)cc1	4.2	10.1	-14.9	.	14.2	2.6
O=C(Cc1cccnc1)N1CC2(C1)[C@H](c1ccccc1)[C@@H](CO)N2C(=O)C1CC1	-1.7	.	9.4	.	21.4*	-11.5
CC1CCOC(c2coc3ccccc3c2=O)O1 (stereo unspecified)	-3.8	-5.1	3.4	-1.5	33.3*	-0.3
O=C(Nc1cccc(F)c1)NC1(C(=O)N2CCC(O)CC2)CCCCC1	0.5	13.3	0.7	1.2	-1.9	-0.3
O=C1C=C(c2cc(Cl)cc(Cl)c2)C[C@@H](c2ccc3c(c2)OCO3)C1	-29.5	-0.3	1.7	-3.6	28.2*	-3.7
CCN(CC)S(=O)(=O)c1ccc(N2CCOCC2)c(NC(=O)c2cccc3c(=O)c(C)c(-c4ccccc4)oc23)c1	-2.2	11.5	10.5	0.1	-6.9	10.0
Cc1ccc(OCCCCNC(C)c2ccccc2)c(C)c1 (stereo unspecified)	13.5	0.0	-1.6	-4.4	28.6*	-18.7
O=C(C1CC1)N1[C@H](CO)[C@@H]2c3ccccc3NC[C@@H]21	-0.8	-5.2	2.6	.	.	-2.1
O=C(Cn1cnc2c(NCc3ccccc3)ncnc21)NCC1CCCO1 (stereo unspecified)	-1.6	0.2	1.5	-1.3	74.6*	-3.6
COc1ccc(Br)cc1C(=O)Nc1ccc(C(=O)NCC(C)C)cc1	-2.4	-2.2	6.7	-3.8	-0.5	-1.3
C[C@@H]1CN([C@@H](C)CO)C(=O)c2cc(C3=CCCC3)cnc2O[C@@H]1CN(C)C(=O)C1CCOCC1	-1.1	-1.8	17.6	.	-2.2	0.7
C[C@H](CO)N1C[C@H](C)[C@H](CN(C)C(=O)Nc2ccccc2)Oc2ncc(C#CC(C)(C)O)cc2C1=O	-0.2	3.3	21.5	.	26.0*	-3.9
O=C(c1cccc(-c2ccc(O)cc2)c1)N1CCOCC1	.	-1.1	.	-0.1	.	.
O=C(CN1C(=O)c2ccccc2C1=O)N1CCN(c2nnc(-c3ccccc3)c3ccccc23)CC1	.	1.7	.	-10.8	.	.
CCN1CCN(C(=O)C(=O)c2cn(CC(=O)N(CC)CC)c3ccccc23)CC1	-0.6	-6.6	-1.7	1.5	?	0.4
N#CC1=C(N)Oc2n[nH]c(-c3ccc(F)cc3)c2C1c1cccnc1 (stereo unspecified)	.	-1.5	56.2*	-5.1	.	.
CCCCSc1nc2[nH]ncc2c(=O)[nH]1	-13.9	-17.5	68.9*	-0.1	-3.6	0.1
CN(C)c1ccc(-c2cc(O)c3ncccc3c2)cc1	-11.8	1.0	8.0	-1.0	-0.3	15.1
COc1ccccc1NC(=O)N[C@H]1CC[C@H](CCNS(=O)(=O)c2ccc(C)cc2)O[C@H]1CO	5.4	.	3.7	.	21.8*	-2.7
CN1[C@@H]2c3ccc(C4=CCCC4)c(=O)n3C[C@@H]2[C@@H](CO)[C@@H]1C(=O)NCc1ccccc1F	-33.1	1.5	2.8	.	50.2*	1.4
COCC(=O)N1C[C@@H]2[C@H](c3ccccc31)[C@@H](CO)N2C(=O)c1ccccc1F	-7.4	-3.3	-0.3	.	40.9*	-2.7
Cc1cccc(N2CCc3c2nc2ccc(Br)cc2c3N)c1	-17.0	-11.9	-2.0	33.4*	.	-0.8
COc1ccc(NC(=O)N[C@@H]2CC[C@@H](CCNS(=O)(=O)c3cccc(Cl)c3)O[C@@H]2CO)cc1	7.2	1.9	-4.8	.	114.1*	-9.0
SMILES	RAD52 anneal inh	RAD54 inh	INS-1E GSIS act	dFosB activator	DENV2 CPE	MLL AF4-AF9 inh
NC(=O)c1ccccc1NC(=O)COC(=O)C1(c2ccccc2)CC1	-3.1	2.3	0.6	0.8	32.4*	3.3
Cc1ccc(-n2c(C)c3c(C)nnc(C)c3c2C)cc1N	42.8	5.1	-4.3	9.8	3.3	14.0
Cn1nc(C(=O)NNC(=O)c2ccc(Cl)c(S(N)(=O)=O)c2)c2ccccc2c1=O	12.3	-13.1	-0.2	-13.1	-1.8	-0.3
CCCNC(=O)c1cc(-c2ccc3c(c2)OCO3)on1	-1.7	0.0	-2.1	-3.0	3.9	-5.4
COc1ccc(OC)c(CN2C(=O)c3ccccc3C2C(=O)NCC2CCCO2)c1 (stereo unspecified)	-6.2	-8.8	52.3*	9.8	.	5.7
C[C@@H]1CCCCO[C@H](CN(C)C(=O)Nc2ccc(C(F)(F)F)cc2)[C@H](C)CN([C@H](C)CO)C(=O)c2cc(NS(=O)(=O)c3ccc(F)cc3)ccc2O1	-30.1	-4.6	4.6	.	70.9*	-1.9
CC(=O)Nc1scc(C)c1-c1nc2ccccc2s1	-3.7	.	3.4	-12.7	50.3*	-1.8
CCOC(=O)c1c(C)n(C)c2ccc(OCC(O)CN3CCCCCC3)cc12 (stereo unspecified)	33.6	31.6	-0.1	-1.0	-7.3	0.5
COc1ccccc1CN1[C@H](CO)[C@H]2c3ccccc3N(C(=O)c3ccncc3)C[C@H]21	-7.7	0.7	17.0	.	95.2*	-0.3
O=C(C[C@H]1CC[C@H](NC(=O)Nc2ccccc2F)[C@H](CO)O1)NCc1ccccc1	-4.8	3.5	1.6	.	-2.0	-0.2
O=C1CN(Cc2ccc(F)cc2)C[C@@H]2[C@@H](c3ccc(-c4ccccc4F)cc3)[C@@H](CO)N12	1.1	.	-19.2	.	19.5	4.1
CCOC(=O)c1cc([N+](=O)[O-])c([N+](=O)[O-])cc1NC(C)=O	-15.3	-8.5	60.7*	-3.9	8.9	-13.0
COc1cccc(NC(=O)N2C[C@H](O)COC[C@H]3O[C@@H](CC(=O)NC4CCCC4)CC[C@@H]32)c1	8.3	7.6	13.7	.	-0.8	-0.8
CO[C@@H]1CN(C)C(=O)c2ccc(NC(=O)Nc3cc(F)ccc3F)cc2OC[C@H](C)N(C)C[C@@H]1C	-46.8	3.5	2.2	.	-4.9	-1.0
C/C=C/c1cnc2c(c1)C(=O)N([C@H](C)CO)C[C@@H](C)[C@@H](CN(C)C(=O)Cc1ccccc1)O2	21.9	0.3	17.8	.	14.3	-2.6
